Bioassay records from PubChem.
RORgamma inh: ROR gamma (mouse) transcription inhibition | P51450 | Drosophila S2 Gal4-RORgamma UAS-luciferase reporter, 20 h | Potency, µM (doses to about 53.6 µM), inactives show at the highest dose activity change, negative = inhibition, usual class: inhibitors | 310,000 tested, 5.4% active; also: potency is read from the fitted curve at half-maximal effect; % is scaled to controls: 0 for no effect and ±100 for the full control effect; nearly all actives have a fitted effect of over 60% in size
Target sequence (P51450 whole entry, looked up, the tested form may be a part): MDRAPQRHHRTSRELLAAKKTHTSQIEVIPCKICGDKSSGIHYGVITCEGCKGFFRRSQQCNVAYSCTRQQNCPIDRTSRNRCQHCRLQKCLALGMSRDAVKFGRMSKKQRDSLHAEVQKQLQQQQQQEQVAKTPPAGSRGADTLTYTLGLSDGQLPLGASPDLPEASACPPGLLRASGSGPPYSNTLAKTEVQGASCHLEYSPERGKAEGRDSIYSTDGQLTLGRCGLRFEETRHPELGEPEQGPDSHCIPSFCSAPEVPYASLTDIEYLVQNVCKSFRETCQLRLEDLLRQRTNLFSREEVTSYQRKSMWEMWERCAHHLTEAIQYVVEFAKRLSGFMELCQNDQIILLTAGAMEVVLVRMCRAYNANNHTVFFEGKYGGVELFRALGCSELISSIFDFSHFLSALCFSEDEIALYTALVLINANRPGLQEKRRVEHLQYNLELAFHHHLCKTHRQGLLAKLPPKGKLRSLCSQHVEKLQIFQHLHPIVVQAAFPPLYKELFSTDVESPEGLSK
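Compounds are pin-transferred onto Drosophila Schneider cells expressing a copper-inducible Gal4–ROR gamma transactivation domain fusion. After 1 hr, copper sulfate is added to 700 uM final; luciferase is read 20 hr later.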
IL1B secr inh: blocks inflammasome-driven IL-1 beta release; THP-1 LPS/ATP IL-1B secretion, AlphaLISA, 16 h; hits give low values; activity change, % at 57.5 µM; 360,000 tested, 4.7% active; AID 743279; in the data active = activity change below about -50%; inconclusive = mostly about -30% to -49%; also: % is scaled to controls: 0 for no effect and ±100 for the full control effect
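Secreted IL-1B measured by AlphaLISA bead assay after 16 h compound exposure of THP-1 cells; compounds (final up to 57.5 uM) added 1 h before LPS (250 ng/mL) and ATP (1.25 mM) stimulation; lower signal means less secretion.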
MCF10A rereplic: inducers of DNA re-replication in MCF 10A breast cells; MCF 10A DNA re-replication, Hoechst nuclear intensity, 48 h; Potency, µM (top dose mostly 46.1 µM), for the others: at the top dose activity, positive = re-replication, actives largely listed as activators; 350,000 tested, 2.9% active; AID 624296; also: potency is read from the fitted curve at half-maximal effect; % of control where 0% means no effect; nearly all actives have a fitted effect of over 50% in size
SW480 rerep: inducers of DNA re-replication in SW480 colon cancer cells. Potency, µM (doses to about 46.1 µM), inactives show at the top dose re-replication activation, hits mostly activators. 340,000 tested, 1.8% active. AID 624297. SW480 DNA re-replication, Hoechst DNA content imaging, 48 h; also: potency is read from the fitted curve at half-maximal effect; % of control where 0% means no effect; nearly all actives have a fitted effect of over 55% in size
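First, 250 cells per well were seeded. Next, compound or vehicle (23 nL) was pinned in, plates sat 48 hr at 37 C. Finally Hoechst was added for 40 min before fluorescence scanning.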
VP16 counter: inhibits Gal4-VP16 luciferase reporter, ROR gamma counter-screen. Drosophila S2 Gal4-VP16 UAS-luciferase, luminescence, 20 h. Potency, µM (top dose mostly 53.6 µM), inactives show at the highest dose activity, negative = inhibition, actives largely listed as inhibitors. 310,000 tested, 3.5% active. AID 2546;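 also: Gal4-VP16 expression switched on by copper sulfate through the metallothionein promoter; potency is read from the fitted curve at half-maximal effect; % is scaled to controls: 0 for no effect and ±100 for the full control effect; nearly all actives have a fitted effect of over 50% in size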
An asterisk follows results filed as active; i = inactive; u = inconclusive; x = no result shown; [ ] = remark or other dose. Shown are actives, neighbours in structure and some others; about 11% of the full set was active somewhere. Unless noted, calls follow the shape of the dose curve; as a rule, active = well fitted curve in the direction sought with a large enough effect; inconclusive = small, poorly fitted or top-dose-only effect, or another doubt; inactive = no such curve, though single readings can be large; an effect the other way counts as inactive or inconclusive.

SMILES	RORgamma inh	IL1B secr inh	MCF10A rereplic	SW480 rerep	VP16 counter
O=C(Nc1ccc2c(c1)OCCO2)c1ccc(Cl)c([N+](=O)[O-])c1	32%	-82*	22%	-1%	7%
CC(=O)N1N=C2c3ccccc3CCC2C1c1cccs1 (stereo not given)	3%	41	-2%	-12%	8%
CC(C)(C)c1csc(N/N=C/c2ccc(O)cc2)n1	0.56µM*	u	u	-7%	1µM*
O=S(=O)([N-]c1nc2ccccc2nc1-n1cc[n+](Cc2ccccc2)c1)c1ccc(Cl)cc1	6%	x	18µM*	18µM*	2%
COc1ccc(CCNc2ncnc3[nH]ncc23)cc1OC	-27%	4	14%	-1%	13µM*
Cc1cccc(C)c1NC(=O)CC12CCCN1CCC2	3%	x	7%	-1%	-2%
Cc1ccc(-c2ccc(CN3C(C)C(=O)N(Cc4cn(Cc5ccco5)nn4)CCS3(=O)=O)cc2)c(C)c1 (stereo not given)	x	-61*	x	x	x
CC(NC(=O)c1ccc([N+](=O)[O-])o1)C12CC3CC(CC(C3)C1)C2 (stereo not given)	2.5µM*	-136*	u	u	-13%
CC(C)=Nc1ccccc1C1COC(=O)C1=N (stereo not given)	7%	0	-70%	0.52µM*	2%
COc1cccc(-c2ncn(CCc3ccccc3OC)c2C(C)C)c1	x	-10	x	x	x
CN1CCO[C@H](c2ccccc2)c2ccccc2C1	5%[2.98 µM]	x	9%[20.6 µM]	0%[20.6 µM]	-14%[17 µM]
O=C(c1ccccc1)N1CCN(CC(O)COc2ccc(Br)cc2)CC1 (stereo not given)	18%[1.91 µM]	-3	8%	-2%	-12%
Cc1cccc(C)c1N1C(=O)CC(N2CCSCC2)C1=O (stereo not given)	3%	7	1%	-12%	5%
O=C(CSc1ccccc1C(=O)N1CCCCC1)NCC1CCCCC1	2.5µM*	9	5%	-1%	9%
Cc1cccc(OCC(=O)NNc2c3ccccc3nc3ccccc23)c1	3.5µM*	-3	0%	-4%	5µM*
COc1ccc(C(=O)NNC(=O)c2cc3ccccc3cc2O)cc1	x	140	9%	u	x
COc1cc(/C=C2/CCC/C(=C\c3cc(O)c(OC)c(Cl)c3)C2=O)cc(Cl)c1O	u	-107*	2.1µM*	6.5µM*	u
CN(C)/C=C/C(=O)/C=C/c1ccc(Cl)cc1Cl	4%	u	u	3%	-18%
CCN1C(=O)c2ccccc2Sc2ccc(C(=O)NCCCN3CCOCC3)cc21	0%	0	u	21%	-2%
CC(=O)c1cccc(NC(=S)NC(=O)c2ccccc2Cl)c1	13µM*	-13	-5%	-4%	-86%
C[C@H](O)[C@@H]1C(=O)N2CCc3c([nH]c4ccccc34)[C@@H]2C[C@@H]1N(C)C(=O)NC1CCCCC1	x	-15	x	x	x
CCOc1ccc(CN(C)C(=O)c2cc(S(=O)(=O)N3CCCC3)ccc2C)cc1	x	8	-1%	-1%	x
Cc1c(Cl)cccc1NC(=O)CSC(N)=O	-1%	-92*	16%	u	-6%[10 µM]
Cc1c(C(=O)OC(C)C)sc(N)c1C(=O)OC(C)C	-10%	-61*	u	9%	u
O=C(CSc1nnc(NC2CCCCC2)s1)N1CCOCC1	x	7	0%	-4%	x
SMILES	RORgamma inh	IL1B secr inh	MCF10A rereplic	SW480 rerep	VP16 counter
Cc1ccc(C(=O)N2CCN(c3ccccc3)CC2)cc1C	33%	-1	-2%	-1%	3%
Cc1ccnn1CCC(=O)N1CCCC(N2CCN(c3cccc(Cl)c3)CC2)C1 (stereo not given)	29%	2	0%	-3%	1%
COc1ccc(OCC(=O)N/N=C(\C)c2cc3ccccc3o2)cc1	-9%	-6	13%	-4%	-1%
CCN(C(=S)Nc1ccccc1F)C1CCCCC1	13µM*	-8	3%	7%	3%
Cc1ccc(Sc2c(O)c3ccccc3n(C)c2=O)cc1	-4%	4	-1%	-270%	-2%
COc1ccc(NC(=O)C[C@H]2C(=O)N(C3CCCCC3)C[C@@H]2C)cc1	x	1	x	x	x
CCOc1ccc(CCN2C(=O)C3C4C=CC(C4)C3C2=O)cc1OCC (stereo not given)	u	-1	-3%	27%	-3%
Cn1cc(C(=O)c2ccc(Cl)cc2Cl)cc1C(=O)N/N=C(\N)COc1ccc(Cl)cc1Cl	1.4µM*	-11	u	9.2µM*	4µM*
CCOC(=O)c1ccc(NC(=O)c2nc(S(=O)(=O)Cc3ccccc3)ncc2Cl)cc1	7.9µM*	-105*	2.9µM*	-5%	4.5µM*
CN(C(=O)CN1C(=O)S/C(=C\c2cccc(Cl)c2)C1=O)C1CCS(=O)(=O)C1 (stereo not given)	5%	-20	23µM*	-3%	-5%
CNc1ncnc2sc(-c3ccccc3)cc12	-8%	-77*	4%	2%	4%
CSc1nnc(NC(=O)C23CC4CC(CC(C4)C2)C3)s1	18µM*	15	16%	-17%	u
CC(=O)Nc1sc(NC(=O)c2ccc(Cl)cc2)nc1-c1cccs1	9%	0	0%	-4%	1%
CCOC(=O)[C@]12CCCC=C1N(Cc1ccc(Cl)cc1Cl)C(=O)[C@H](CC(=O)NCCCN1CCCC1=O)C2	x	-17	x	x	x
CC(C)c1cccc2cc3c(nc12)-c1cccc(=O)n1C3	-20%	x	x	x	-11%
CN(C)CCN(C(=O)c1cccc2ccccc12)c1nc2cc3c(cc2s1)OCO3	-17%	-91*	11%	25%	-4%
CN(C)CCC(=O)N1c2ccccc2Sc2ccc(Cl)cc21	-6%	-59*	u	u	-8%
COc1cccc(CNC(=O)CCN2C(=O)[C@@H]3Cc4ccccc4CN3C2=O)c1	-6%	u	-1%	8%	-4%
COc1ccc(OC)c(/C=N\NC(=O)c2ccc(-c3ccccc3)cc2)c1	-33%	i	u	1%	-13%
